{"source": "PubChem BioAssay AID504332", "about": "(National Center for Advancing Translational Sciences (NCATS), 2011)", "note": "The campaign covered roughly 350,000 compounds. About 31,000 (8.9%) were called active. Another 15% or so got no clear call; they are omitted. The call rests on the fitted dose curve; in most records, active means well fitted inhibition curve with a large enough effect; inconclusive means small, poorly fitted or top-dose-only effect; inactive means no such curve, though single readings can be large or run the other way. Shown is part of a subset that was picked to be rich in actives. Where a call stands in place of a potency, no number is given. Potency means the concentration at half of the fitted maximal effect.", "data": [{"target": "Histone-lysine N-methyltransferase EHMT2 (Homo sapiens) (UniProt Q96KQ7)", "sequence (Q96KQ7 913-1193 limits assumed)": "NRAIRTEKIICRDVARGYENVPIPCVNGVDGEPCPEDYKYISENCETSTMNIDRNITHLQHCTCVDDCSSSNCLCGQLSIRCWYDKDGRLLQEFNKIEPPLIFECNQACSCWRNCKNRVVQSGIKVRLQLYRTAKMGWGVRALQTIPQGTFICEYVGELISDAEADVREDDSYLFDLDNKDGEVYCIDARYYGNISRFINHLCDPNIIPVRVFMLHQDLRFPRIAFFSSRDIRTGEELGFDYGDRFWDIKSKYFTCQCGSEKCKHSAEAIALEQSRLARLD", "assay": "qHTS Assay for Inhibitors of Histone Lysine Methyltransferase G9a; further: nearly all actives have a fitted effect of over 75% in size", "conditions": "G9a H3K9 monomethylation, AlphaScreen, 2 h; series mostly up to 59 µM", "in_short": "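Compounds were preincubated with 20 nM G9a for 15 min, after which biotinylated H3K9 peptide (500 nM) and SAM (20 uM) started a 2 h room-temperature reaction. Monomethylated product was quantified by antibody-based AlphaScreen chemiluminescence.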", "values": [{"compound": "Cc1cccc(NC(=O)CN2CCN(C(=O)C3CCN(C(=O)/C=C/c4ccccc4)CC3)CC2)c1C", "activity, negative = inhibition": "14.7% [at 2.33 µM] (inactive)"}, {"compound": "COC(=O)c1cn(CC(=O)NCc2cccs2)c2ccccc12", "Potency": "inactive"}, {"compound": "CC(C)(C)OC(=O)Nc1ccc([C@@H](NC(=O)OC(C)(C)C)C(=O)OC(C)(C)C)cc1", "activity, negative = inhibition": "9.51% [at 0.501 µM] (inactive)"}, {"compound": "CCN1CCN(CCCNC(=O)c2cnn(-c3ccc(C)cc3C)c2C2CCN(C(=O)OC(C)(C)C)CC2)CC1", "Potency": "inactive"}, {"compound": "COc1ccc(/C(O)=C2/C(=O)C(=O)N(c3nc(C)c(C)s3)C2c2ccco2)cc1", "note": "(stereo unspecified)", "Potency": "44.7 µM (active)"}, {"compound": "CC(C)c1ccc(C2CC(=O)N3CN(C4CCCCC4)CSC3=C2C#N)cc1", "note": "(stereo unspecified)", "Potency": "2.24 µM (active)"}, {"compound": "COc1cc(/C=N/O)cc(Br)c1OS(=O)(=O)c1ccc(C)cc1", "Potency": "inactive"}, {"compound": "N#Cc1ccc(C(c2nnnn2CCc2ccccc2)N2CCCCCC2)cc1", "note": "(stereo unspecified)", "Potency": "inactive"}, {"compound": "CCOc1cccc(CC(=O)N2CCc3c([nH]c4ccccc34)C2c2ccc(F)cc2)c1OCC", "note": "(stereo unspecified)", "Potency": "inactive"}, {"compound": "Cc1cc(C)cc(NS(=O)(=O)c2ccc(-c3cc(C)no3)s2)c1", "Potency": "inactive"}, {"compound": "Cc1ccc(NC(=O)CSc2nc3ccccc3c3nc(CCn4cncc4C)nn23)cc1F", "Potency": "inactive"}, {"compound": "CC1C(=O)Nc2ccc(S(=O)(=O)N3CCN(c4ccccc4F)CC3)cc2NC1=O", "note": "(stereo unspecified)", "Potency": "inactive"}, {"compound": "O=C(NN1C(=O)C2C3C=CC(C4CC34)C2C1=O)c1ccc(Cl)cc1", "note": "(stereo unspecified)", "Potency": "inactive"}, {"compound": "CC(=O)N(C1=C(Cl)C(=O)c2ccccc2C1=O)c1ccc(C(=O)O)cc1", "Potency": "0.891 µM (active)"}, {"compound": "Cc1cccc(-c2nc(CS(=O)CC(=O)NC(C)CCc3ccccc3)c(C)o2)c1", "note": "(stereo unspecified)", "activity, negative = inhibition": "-5.87% [at 102 µM] (inactive)"}, {"compound": "COc1cccc(CNC(=O)C(NS(=O)(=O)c2ccc3nc(C)sc3c2)C(C)C)c1", "note": "(stereo unspecified)", "Potency": "inactive"}, {"compound": "Cc1ccc(C)c(Cn2c(=O)n(CCC(=O)NCc3ccc4c(c3)OCO4)c(=O)c3sccc32)c1", "Potency": "inactive"}, {"compound": "Cc1cc(C)c2nc(SCC(=O)N(C)C3CCS(=O)(=O)C3)cc(C)c2c1", "note": "(stereo unspecified)", "Potency": "44.7 µM (active)"}, {"compound": "Cc1nnc(NCCO)c2ccccc12", "activity, negative = inhibition": "-4.86% [at 102 µM] (inactive)"}, {"compound": "O=C(Cn1nc(Cc2cccnc2)c2ccccc2c1=O)N1CCN(c2ccccc2F)CC1", "Potency": "inactive"}, {"compound": "Fc1ccc(-c2nc(Nc3cccc(Cl)c3)nc3c2COc2ccccc2-3)cc1", "Potency": "inactive"}, {"compound": "COc1cc2c(cc1OC)C(c1ccc(C)o1)CC(=O)N2", "note": "(stereo unspecified)", "Potency": "20 µM (active)"}, {"compound": "C/C=C/c1ccc(OCCCCN2CCC(C)CC2)c(OC)c1", "Potency": "inactive"}, {"compound": "CCCc1cc(C(=O)Nc2ccc(Cl)cn2)cs1", "Potency": "inactive"}, {"compound": "CC1CCCCC1NC(=O)COC(=O)Cc1ccc(Cl)cc1", "note": "(stereo unspecified)", "Potency": "inactive"}, {"compound": "Cc1ccc(-c2cnc(C3CC3)o2)cc1S(=O)(=O)Nc1cccc(C)c1C", "activity, negative = inhibition": "-9.84% [at 12.7 µM] (inactive)"}, {"compound": "COc1ccc(S(=O)(=O)N2CCCCC2)cc1C(=O)NC1CCS(=O)(=O)C1", "note": "(stereo unspecified)", "Potency": "inactive"}, {"compound": "COc1cc(C(=O)N(Cc2ccc(C(C)C)cc2)C2CCS(=O)(=O)C2)cc(OC)c1OC", "note": "(stereo unspecified)", "Potency": "inactive"}, {"compound": "COc1ccc(OC)c2sc(N3CCN(C(=O)C4COc5ccccc5O4)CC3)nc12", "note": "(stereo unspecified)", "Potency": "inactive"}, {"compound": "O=C(NCCC1CCCCN1S(=O)(=O)c1cccs1)C(=O)Nc1ccc(F)cc1F", "note": "(stereo unspecified)", "activity, negative = inhibition": "-3.33% [at 0.501 µM] (inactive)"}, {"compound": "CCOc1ccc(-c2cc3nc(C4CCN(C(=O)OC(C)(C)C)CC4)c(C(=O)Nc4cccc(CC)c4)cn3n2)cc1", "Potency": "inactive"}, {"compound": "Cc1ccc(Cl)cc1NC(=O)Cc1ccc(-n2c(C)nc3cccnc32)cc1", "Potency": "inactive"}, {"compound": "COc1ccccc1-n1c(=S)[nH]c2c(sc(=S)n2-c2ccc(C)cc2C)c1=O", "Potency": "7.94 µM (active)"}, {"compound": "Cc1cc(NC(=O)C(C)SCC(=O)Nc2ccccc2N2CCCCC2)no1", "note": "(stereo unspecified)", "Potency": "inactive"}, {"compound": "COc1ccc(S(=O)(=O)N2CCOCC2)cc1NC(=O)CSc1ncnc2ccccc12", "Potency": "inactive"}, {"compound": "CCOC(=O)c1cc2c(=O)n3ccccc3nc2n(Cc2ccco2)c1=NC(=O)c1ccc(F)cc1", "Potency": "inactive"}, {"compound": "C=CCn1c(COc2ccccc2C)nnc1SCC(=O)O", "Potency": "inactive"}, {"compound": "O=C(N/N=C/c1ccc(Cl)c(Cl)c1)c1ccc2nc[nH]c2c1", "Potency": "inactive"}, {"compound": "COc1ccc(-n2nc3c(c2NC(=O)c2ccc(N4C(=O)CCC4=O)cc2)CSC3)cc1", "Potency": "inactive"}, {"compound": "CC1=C(c2ccc(F)cc2)S(=O)(=O)N=C1N1CCC(C(=O)NCCc2ccccc2C)CC1", "Potency": "inactive"}, {"compound": "CCOC(=O)c1c(NC(=O)CN2C(=O)NC3(CCC(C)CC3)C2=O)sc(C)c1CC", "note": "(stereo unspecified)", "Potency": "inactive"}, {"compound": "CN1CCN(CC#CCC2(O)c3ccccc3-c3ccccc32)CC1", "Potency": "35.5 µM (active)"}, {"compound": "CCOC(=O)c1c(C)[nH]c(CCC(=O)Nc2ccc(OC)c(OC)c2)c1C", "Potency": "inactive"}, {"compound": "O=C(NCCCN1CCCC1=O)c1ccc(S(=O)(=O)Nc2ccccc2)cc1", "Potency": "inactive"}, {"compound": "CCOc1ccc(N(CC)C(=O)C2CCN(S(=O)(=O)c3cccc4nonc34)CC2)cc1", "Potency": "inactive"}, {"compound": "Cc1cc2ccccc2n1CCNC(=O)c1ccc(F)cc1", "Potency": "inactive"}, {"compound": "CCC(=O)Nc1cccc(-c2nc3cc(C)ccc3o2)c1", "Potency": "inactive"}, {"compound": "CN(CCO)c1ccc(/C=N/Nc2nncc3ccccc23)cc1", "Potency": "31.6 µM (active)"}, {"compound": "Cc1cccc(Cn2c(SCCO)nc3c2c(=O)n(C)c(=O)n3C)c1", "activity, negative = inhibition": "-2.49% [at 102 µM] (inactive)"}, {"compound": "CCOC(=O)/C=c1\\s/c(=C\\c2ccccc2OC)c(=O)n1CC(=O)N1CCOCC1", "Potency": "inactive"}, {"compound": "CCCS(=O)(=O)Nc1cccc(-c2cn3ccsc3n2)c1", "Potency": "inactive"}, {"compound": "Cc1ccc(C(=O)N2CC(=O)Nc3ccccc32)o1", "Potency": "inactive"}, {"compound": "O=C(COC(=O)Cn1cnc2ccccc21)Nc1cccc2c1C(=O)c1ccccc1C2=O", "Potency": "12.6 µM (active)"}, {"compound": "Cc1cc(=O)n(C)c(=O)n1CCCNc1ccccc1", "Potency": "15.8 µM (active)"}, {"compound": "O=C(CN1C(=O)COc2ccccc21)Nc1ccc(F)cc1", "Potency": "31.6 µM (active)"}, {"compound": "CCOC(=O)N1CCN(C(=O)c2cn(C)c3ccc(S(=O)(=O)N4CCCC4)cc3c2=O)CC1", "Potency": "inactive"}, {"compound": "COc1cccc(OCC(O)CNC(=O)c2oc3c(C)c(C)ccc3c2C)c1", "note": "(stereo unspecified)", "activity, negative = inhibition": "14.5% [at 102 µM] (inactive)"}, {"compound": "Cc1ccc(S(=O)(=O)CCC(=O)Nc2nnc(CC(C)C)s2)cc1", "Potency": "inactive"}, {"compound": "Cc1cc(NC(=O)c2ccc(-c3ccc(Cl)cc3)o2)cc(-c2nc3ncccc3o2)c1O", "Potency": "inactive"}, {"compound": "COc1ccc(NC(=O)c2cc([N+](=O)[O-])ccc2NC(=O)CNC2CCCCC2C)c(OC)c1", "note": "(stereo unspecified)", "Potency": "inactive"}, {"compound": "CCN(CC(=O)Nc1ccc(NC(C)=O)cc1)C(=O)C1CC(=O)N(Cc2ccc(C)cc2)C1", "note": "(stereo unspecified)", "activity, negative = inhibition": "-0.244% [at 0.501 µM] (inactive)"}]}]}
